Measurements from PubChem BioAssay (Tox21).
Results filed as inconclusive are left out. Where a call stands in place of a potency, no number is given. Some compounds were tested as several samples or in several runs, with calls that do not always agree. Calls of active or inactive are those of the source. Unless noted, calls come from the whole dose curve; as a rule, active = well fitted curve in the direction sought with a large enough effect in the repeat runs; inconclusive = weak or mixed curves; inactive = no such curve, though single readings can be large; an effect the other way counts as inactive or inconclusive.

Experiments:
[1] = qHTS assay to test for compound auto fluorescence at 535 nm (green) in HEK293 cells (AID 720680)
[2] = qHTS assay to test for compound auto fluorescence at 535 nm (green) in HEK293 cell free culture (AID 720682)
Procedure, shortened: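 Compounds were pin-transferred into cell-free DMEM with 10% FBS, and green fluorescence was read at excitation 485 nm and emission 535 nm. Intensities were expressed as fluorescein-equivalent values.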

[3] = qHTS assay to test for compound auto fluorescence at 590 nm (red) in HEK293 cell free culture (AID 720683)
Procedure, shortened: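 Red-channel autofluorescence of compounds in culture medium (DMEM, 10% FBS), no cells, measured at 540/590 nm. Rose Bengal sodium is the reference fluorophore for equivalence.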

[4] = qHTS assay to test for compound auto fluorescence at 590 nm (red) in HepG2 cell free culture (AID 720684)
Procedure, shortened: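 No cells present: MEM + 10% FBS only. Compound pinned in, red label read (540/590 nm). Activity = fluorescence equivalent to Rose Bengal sodium.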

[5] = qHTS assay to test for compound auto fluorescence at 460 nm (blue) in HepG2 cell free culture (AID 720685)
Procedure, shortened: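 Cell-free plates of MEM plus 10% FBS received 23 nL compound or DMSO vehicle; blue-channel (405/460 nm) intensity scored against triamterene as reference fluorophore.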

[6] = qHTS assay to test for compound auto fluorescence at 535 nm (green) in HepG2 cell free culture (AID 720686); note: potency is the fitted concentration of half-maximal effect
[7] = qHTS assay to test for compound auto fluorescence at 460 nm (blue) in HepG2 cells (AID 720687)
Procedure, shortened: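 Blue-channel autofluorescence (Ex/Em 405/460 nm, triamterene-equivalent) was measured after 1 hr compound exposure at 37 C, 5% CO2. Cells were HepG2, plated overnight at 37 C in MEM plus 10% FBS.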

[8] = qHTS assay to identify small molecule antagonists of the glucocorticoid receptor (GR) signaling pathway - cell viability counter screen (AID 720693); note: nearly all actives have a fitted effect of over 55% in size; note: potency is the fitted concentration of half-maximal effect
[9] = qHTS assay for identifying genotoxic compounds that show differential cytotoxicity against isogenic chicken DT40 cell lines with known DNA damage response pathways - wild type cell line (AID 743012); note: nearly all actives have a fitted effect of over 60% in size; note: potency is the fitted concentration of half-maximal effect
Procedure, shortened: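 300 wt DT40 cells/well; cpd (DMSO) pintool-transferred after ~0.5 h at 37 C/5% CO2; 40 h incubation; CellTiter-Glo added, 30 min RT; luminescence read.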

[10] = qHTS assay for identifying genotoxic compounds that show differential cytotoxicity against isogenic chicken DT40 cell lines with known DNA damage response pathways - Rev3 mutant cell line (AID 743014); note: nearly all actives have a fitted effect of over 55% in size; note: potency is the fitted concentration of half-maximal effect
[11] = qHTS assay for identifying genotoxic compounds that show differential cytotoxicity against isogenic chicken DT40 cell lines with known DNA damage response pathways - Rad54/Ku70 mutant cell line (AID 743015); note: nearly all actives have a fitted effect of over 60% in size; note: potency is the fitted concentration of half-maximal effect
[12] = qHTS assay to identify small molecule antagonists of the androgen receptor (AR) signaling pathway using the MDA cell line - cell viability counter screen (AID 743041; note: nearly all actives have a fitted effect of over 45% in size; note: potency is the fitted concentration of half-maximal effect)
Procedure, shortened: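 Using the breast carcinoma line MDA-kb2 AR-luc, test chemicals were co-incubated with R1881 for 16 h; CellTiter-Fluor reagent, added at 15.5 h, provided a fluorescence measure of live cells.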

[13] = target: Glucocorticoid receptor (Homo sapiens) (UniProt P04150); assay: qHTS assay to identify small molecule agonists of the glucocorticoid receptor (GR) signaling pathway (AID 720691; active = well fitted activation curve with a large enough effect in the signal ratio in the repeat runs, not every such curve was filed as active; the % refers to the signal ratio); conditions: GR-bla HeLa, beta-lactamase reporter ratio, 18 h; activation: at 62.4 µM (top of the series)
Procedure, shortened: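 A HeLa cervical cancer line expressing GR and a glucocorticoid response element-driven beta-lactamase gene is treated with compounds for 18 h; LiveBLAzer B/G FRET substrate is then applied and fluorescence read.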

[14] = qHTS assay to identify small molecule antagonists of the androgen receptor (AR) signaling pathway - cell viability counter screen (AID 743033; note: nearly all actives have a fitted effect of over 45% in size; note: potency is the fitted concentration of half-maximal effect)
[15] = target: Androgen receptor (Homo sapiens) (UniProt P10275); assay: qHTS assay to identify small molecule agonists of the androgen receptor (AR) signaling pathway (AID 743036; active = well fitted activation curve with a large enough effect in the signal ratio in the repeat runs, with a control signal flat, not every such curve was filed as active; the % refers to the signal ratio)
Procedure, shortened: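 Activation was read as beta-lactamase FRET signal from LiveBLAzer B/G substrate, added for 2 h at room temperature. Before that, GeneBLAzer AR-UAS-bla GripTite (HEK293) cells had 16 h compound exposure at 37C.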

[16] = target: Androgen receptor (Homo sapiens) (UniProt P10275); assay: qHTS assay to identify small molecule agonists of the androgen receptor (AR) signaling pathway using the MDA cell line (AID 743040; note: nearly all actives have a fitted effect of over 20% in size)
Procedure, shortened: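 Stable MMTV-luciferase reporter in MDA-kb2 cells; note the promoter carries GR as well as AR response elements. 16 h compound treatment, 37C, 0% CO2; ONE-Glo luminescence endpoint.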

[17] = target: Androgen receptor (Homo sapiens) (UniProt P10275); assay: qHTS assay to identify small molecule antagonists of the androgen receptor (AR) signaling pathway (AID 743035; active = well fitted inhibition curve with a large enough effect in the signal ratio in the repeat runs, not every such curve was filed as active; the % refers to the signal ratio; note: potency is the fitted concentration of half-maximal effect)
Procedure, shortened: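 In this cell-based reporter screen, compounds were tested in concentration series against R1881-activated HEK293 cells expressing beta-lactamase under UAS control; after 16 h at 37C, FRET substrate was added and fluorescence read 2 h later.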

[18] = target: Glucocorticoid receptor (Homo sapiens) (UniProt P04150); assay: qHTS assay to identify small molecule antagonists of the glucocorticoid receptor (GR) signaling pathway (AID 720692; active = well fitted inhibition curve with a large enough effect in the signal ratio in the repeat runs, not every such curve was filed as active; the % refers to the signal ratio; note: potency is the fitted concentration of half-maximal effect)
Procedure, shortened: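 GRE-bla HeLa line, dex-stimulated (5 nM final). Compound exposure 18 h, 37 C. Beta-lactamase FRET read after 2 h RT substrate.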
Tags give direction and shape of the fitted curve or compound fluorescence and quenching.

Sequence of Androgen receptor (Homo sapiens) (P10275 whole entry, looked up): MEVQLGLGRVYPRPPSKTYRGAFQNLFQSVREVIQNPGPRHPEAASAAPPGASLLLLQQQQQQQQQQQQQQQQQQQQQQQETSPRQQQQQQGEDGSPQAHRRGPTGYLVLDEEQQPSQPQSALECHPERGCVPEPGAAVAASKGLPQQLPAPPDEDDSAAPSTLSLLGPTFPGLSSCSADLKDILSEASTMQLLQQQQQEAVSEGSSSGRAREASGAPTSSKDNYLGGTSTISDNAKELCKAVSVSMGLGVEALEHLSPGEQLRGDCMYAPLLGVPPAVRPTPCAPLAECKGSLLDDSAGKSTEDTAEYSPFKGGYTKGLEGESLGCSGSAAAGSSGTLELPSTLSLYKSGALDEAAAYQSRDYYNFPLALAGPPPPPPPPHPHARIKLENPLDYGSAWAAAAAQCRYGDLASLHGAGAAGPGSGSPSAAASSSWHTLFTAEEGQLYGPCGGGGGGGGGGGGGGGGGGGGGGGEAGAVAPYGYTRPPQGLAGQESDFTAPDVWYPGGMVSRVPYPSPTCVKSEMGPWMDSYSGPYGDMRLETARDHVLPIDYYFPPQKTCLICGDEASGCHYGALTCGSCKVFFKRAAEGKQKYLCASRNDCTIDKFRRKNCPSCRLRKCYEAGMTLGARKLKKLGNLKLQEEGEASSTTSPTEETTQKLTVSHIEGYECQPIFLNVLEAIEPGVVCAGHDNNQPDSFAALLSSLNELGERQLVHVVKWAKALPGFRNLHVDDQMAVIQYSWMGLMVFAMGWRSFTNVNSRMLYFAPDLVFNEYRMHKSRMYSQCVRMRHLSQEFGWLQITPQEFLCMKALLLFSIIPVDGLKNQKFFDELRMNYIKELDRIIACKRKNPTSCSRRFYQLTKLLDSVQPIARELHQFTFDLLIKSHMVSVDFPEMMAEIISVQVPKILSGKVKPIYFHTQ
Sequence of Glucocorticoid receptor (Homo sapiens) (P04150 whole entry, looked up): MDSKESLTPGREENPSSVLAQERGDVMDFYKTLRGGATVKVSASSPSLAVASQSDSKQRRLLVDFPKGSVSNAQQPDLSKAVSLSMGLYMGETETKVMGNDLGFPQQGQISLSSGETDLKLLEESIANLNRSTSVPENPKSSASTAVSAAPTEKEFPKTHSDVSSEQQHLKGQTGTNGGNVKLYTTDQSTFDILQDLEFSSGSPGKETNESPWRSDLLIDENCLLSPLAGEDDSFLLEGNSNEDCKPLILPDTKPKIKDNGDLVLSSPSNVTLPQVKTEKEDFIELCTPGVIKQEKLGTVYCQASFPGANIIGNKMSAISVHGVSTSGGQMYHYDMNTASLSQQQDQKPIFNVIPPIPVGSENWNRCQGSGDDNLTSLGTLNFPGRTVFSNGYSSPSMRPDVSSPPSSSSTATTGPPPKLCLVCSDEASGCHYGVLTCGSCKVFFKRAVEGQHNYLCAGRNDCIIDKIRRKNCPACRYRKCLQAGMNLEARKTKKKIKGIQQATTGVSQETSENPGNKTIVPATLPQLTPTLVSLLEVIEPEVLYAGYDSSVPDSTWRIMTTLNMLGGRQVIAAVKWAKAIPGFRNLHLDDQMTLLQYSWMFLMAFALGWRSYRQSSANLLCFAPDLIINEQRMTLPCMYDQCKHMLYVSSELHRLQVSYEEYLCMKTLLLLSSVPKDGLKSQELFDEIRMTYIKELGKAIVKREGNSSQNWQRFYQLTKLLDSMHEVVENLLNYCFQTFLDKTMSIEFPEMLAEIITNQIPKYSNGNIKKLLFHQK

SMILES: CC1=C(C(=O)OC(C)C)C(c2cccc([N+](=O)[O-])c2)C(C(=O)OC2CN(C(c3ccccc3)c3ccccc3)C2)=C(N)N1 (stereo not given)
- outcome [1]: inactive
- outcome [2]: inactive
- Potency [3]: inactive
- Potency [4]: inactive
- Potency [5]: inactive
- Potency [6]: inactive
- Potency [7]: inactive
- Potency [8]: 8.49 µM (active)
- Potency [9]: 18.8 µM (active)
- Potency [10]: 18.8 µM (active)
- Potency [11]: 13.3 µM (active)
- Potency [12]: inactive

SMILES: CCCCCCOC(=O)c1ccc(O)cc1
- outcome [1]: inactive
- outcome [2]: inactive
- Potency [3]: inactive
- Potency [4]: inactive
- Potency [5]: inactive
- Potency [6]: inactive
- Potency [7]: inactive
- Potency [13]: inactive
- Potency [9]: 21.7 µM (active) and inactive
- Potency [10]: 48.6 µM (active)
- Potency [11]: 48.6 µM (active)
- Potency [14]: inactive
- Potency [15]: inactive
- Potency [16]: inactive
- Potency [12]: inactive

SMILES: CNCc1cc(F)ccc1Oc1ccc(Cl)c(Cl)c1
- outcome [1]: inactive
- outcome [2]: inactive
- Potency [3]: inactive
- Potency [4]: inactive
- Potency [5]: inactive
- Potency [6]: inactive
- Potency [7]: inactive
- Potency [13]: inactive
- Potency [8]: inactive
- Potency [9]: 13.7 µM (active)
- Potency [11]: 13.7 µM (active)

SMILES: O=C1c2c(O)ccc(Nc3ccc(CCO)cc3)c2C(=O)c2c([N+](=O)[O-])ccc(O)c21
- outcome [1]: inactive
- outcome [2]: inactive
- Potency [3]: inactive
- Potency [4]: inactive
- Potency [5]: inactive
- Potency [6]: inactive
- Potency [7]: inactive
- Potency [13]: inactive
- Potency [8]: inactive
- Potency [9]: 61.1 µM (active)
- Potency [10]: 61.1 µM (active)
- Potency [11]: 27.3 µM (active)
- Potency [15]: inactive
- Potency [16]: inactive
- Potency [12]: inactive

SMILES: CC1(C)CCC(C)(C)c2cc(C(=O)Nc3ccc(C(=O)O)cc3)ccc21
- outcome [1]: inactive
- outcome [2]: inactive
- Potency [3]: inactive
- Potency [4]: inactive
- Potency [5]: inactive
- Potency [6]: inactive
- Potency [7]: inactive
- Potency [9]: 24.3 µM (active)
- Potency [10]: 19.3 µM (active)
- Potency [11]: 21.7 µM (active)
- Potency [17]: 49 µM (active)
- Potency [15]: inactive
- Potency [16]: inactive

SMILES: NNc1nc(-c2ccc(N)cc2)cs1
- outcome [1]: inactive
- outcome [2]: inactive
- Potency [3]: inactive
- Potency [4]: inactive
- Potency [5]: inactive
- Potency [6]: inactive
- Potency [7]: inactive
- Potency [8]: inactive
- Potency [9]: 17.2 µM (active)
- Potency [11]: 10.9 µM (active)
- Potency [14]: inactive

SMILES: Cc1[nH]nc2c1N=C(c1ccccc1Cl)c1cc([N+](=O)[O-])ccc1N2
- outcome [1]: inactive
- outcome [2]: inactive
- Potency [3]: inactive
- Potency [4]: inactive
- Potency [5]: inactive
- Potency [7]: inactive
- Potency [8]: 19.5 µM (active)
- Potency [9]: 0.386 µM (active)
- Potency [10]: 0.386 µM (active)
- Potency [11]: 0.486 µM (active)
- Potency [14]: 43.6 µM (active)

SMILES: CNc1ccc(O)cc1
- outcome [1]: inactive
- outcome [2]: inactive
- Potency [3]: inactive
- Potency [4]: inactive
- Potency [5]: inactive
- Potency [6]: inactive
- Potency [7]: inactive
- Potency [8]: 54.8 µM (active)
- Potency [9]: 7.68 µM (active)
- Potency [10]: 6.1 µM (active)
- Potency [11]: 10.8 µM (active)
- Potency [14]: 38.8 µM (active)
- Potency [12]: 61 µM (active)

SMILES: CCCCCCCCOc1ccccc1C(=O)Nc1ccc(C(=O)OCC[N+](C)(CC)CC)cc1
- outcome [1]: inactive
- outcome [2]: inactive
- Potency [3]: inactive
- Potency [4]: inactive
- Potency [5]: inactive
- Potency [6]: inactive
- Potency [7]: inactive
- Potency [8]: 23.9 µM (active)
- Potency [9]: 11.9 µM (active)
- Potency [10]: 23.7 µM (active)
- Potency [11]: 26.6 µM (active)
- Potency [14]: inactive
- Potency [12]: inactive

SMILES: COc1ccc(-c2ccc3cc(C(=O)O)ccc3c2)cc1C12CC3CC(CC(C3)C1)C2
- outcome [1]: inactive
- outcome [2]: inactive
- Potency [3]: inactive
- Potency [4]: inactive
- Potency [5]: inactive
- Potency [7]: inactive
- Potency [9]: inactive
- Potency [10]: inactive
- Potency [11]: inactive
- Potency [14]: inactive
- Potency [12]: inactive

SMILES: CCc1cc(Cc2cc(CC)c(N)c(CC)c2)cc(CC)c1N
- outcome [1]: inactive
- outcome [2]: inactive
- Potency [3]: inactive
- Potency [4]: inactive
- Potency [5]: inactive
- Potency [6]: inactive
- Potency [7]: inactive
- Potency [18]: 43.6 µM (active)
- Potency [9]: 61.1 µM (active)
- Potency [11]: 54.5 µM (active)
- Potency [14]: inactive
- Potency [12]: inactive

SMILES: Nc1ccc2c3c(cccc13)-c1ccccc1-2
- Potency [3]: inactive
- Potency [4]: inactive
- Potency [6]: 39.8 µM [fluorescent] (active)
- Potency [9]: 61.8 µM (active)
- Potency [10]: 27.6 µM (active)
- Potency [11]: 55 µM (active)
- Potency [14]: inactive
- Potency [16]: inactive

SMILES: CCCN(CCC)c1c([N+](=O)[O-])cc(C(F)(F)F)c(N)c1[N+](=O)[O-]
- outcome [1]: inactive
- outcome [2]: inactive
- Potency [3]: inactive
- Potency [4]: inactive
- Potency [5]: inactive
- Potency [6]: inactive
- Potency [7]: inactive
- Potency [8]: 48.9 µM (active)
- Potency [9]: 12.2 µM (active)
- Potency [11]: 12.2 µM (active)
- Potency [12]: 60.9 µM (active)

SMILES: CC(C)n1nc(-c2cc3cc(O)ccc3[nH]2)c2c(N)ncnc21
- outcome [1]: inactive
- outcome [2]: inactive
- Potency [3]: inactive
- Potency [4]: inactive
- Potency [5]: inactive
- Potency [6]: inactive
- Potency [7]: inactive
- Potency [8]: 9.52 µM (active)
- Potency [9]: 0.841 µM (active)
- Potency [10]: 2.37 µM (active)
- Potency [11]: 0.944 µM (active)

SMILES: Fc1ccc(C(c2ccc(F)cc2)N2CCN(C/C=C/c3ccccc3)CC2)cc1
- outcome [1]: inactive
- outcome [2]: inactive
- Potency [3]: inactive
- Potency [4]: inactive
- Potency [5]: inactive
- Potency [6]: inactive
- Potency [7]: inactive
- Potency [13]: inactive
- Potency [8]: inactive
- Potency [9]: 10.6 µM (active)
- Potency [10]: 13.3 µM (active)
- Potency [11]: 11.9 µM (active)
- Potency [12]: inactive
